DAX1 inh-1: blocks DAX1 repression of SF-1 activated StAR promoter; HEK293T StAR-luciferase reporter, SF-1/DAX-1 repression relief; actives 1.1% (n = 370,000); inhibition, % at 6.8 µM; AID 652010;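 active = inhibition above the mean over all tested compounds plus 3 SD, cut at about 3.6% in these data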;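 note: higher inhibition means more luminescence from relief of DAX-1 repression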
ssDAF12 agonist: activates DAF-12 receptor from parasite S. stercoralis. HEK293 ssDAF-12/GRIP1 lit1-tk-luc reporter, luminescence; % of 3 µM dafachronic acid response. activation, % at 6.8 µM. actives 1% (n = 370,000);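 active = activation above the mean over all tested compounds plus 3 SD, cut at about 0.9% in these data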
DAX1 inh-2: inhibits human nuclear receptor DAX1; actives 0.99% (n = 340,000); AID 504766; inhibition, % at 6.75 µM; HEK293 Gal4-DAX1 luciferase reporter, luminescence; P51843;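 active = inhibition above the mean over all tested compounds plus 3 SD, cut at about 4.2% in these data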;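 note: inhibition shows as a rise in luminescence from relieved DAX1 repression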
Target sequence (P51843 207-470 limits assumed): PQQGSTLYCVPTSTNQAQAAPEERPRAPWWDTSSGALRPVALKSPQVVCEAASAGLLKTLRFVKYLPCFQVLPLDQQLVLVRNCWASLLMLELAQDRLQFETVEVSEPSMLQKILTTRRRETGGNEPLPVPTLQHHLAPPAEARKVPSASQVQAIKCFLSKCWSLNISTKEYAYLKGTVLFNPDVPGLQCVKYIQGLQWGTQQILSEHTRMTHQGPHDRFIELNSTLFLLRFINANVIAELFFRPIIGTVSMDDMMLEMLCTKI
hgDAF-12 ag: agonists of H. glycines DAF-12 nuclear receptor. AID 687014. HEK293 GAL4-hgDAF12 UAS-luciferase reporter, agonist luminescence; normalized to butyrate control. activation, % at 6.8 µM. actives 1.8% (n = 370,000);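 active = activation above a cutoff set at the mean of all screened compounds plus 3 SD, cut at about 10% in these data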
hcDAF12 agonist: activators of H. contortus DAF-12 nuclear receptor | actives 1.4% (n = 370,000) | activation, % at 6.8 µM | HEK293 hcDAF-12 lit1-tk-luc reporter, luminescence; 0% DMSO, 100% Δ7-dafachronic acid | AID 652067;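 active = activation above the mean of all tested compounds plus 3 SD, cut at about 5.5% in these data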
A number is an active result; - = inactive; . = no result shown. The list is not random: actives were taken first. Their share in the collection is about 4.1%.

SMILES	DAX1 inh-1	ssDAF12 agonist	DAX1 inh-2	hgDAF-12 ag	hcDAF12 agonist
Cc1cc(Cl)c2oc(C(=O)N(CCO)Cc3ccccc3)c(C)c2c1	-	-	8.1	-	-
O=C(Nc1ccc2ccccc2c1)OC1CCS(=O)(=O)C1 (stereo unspecified)	-	2.1	.	-	-
COc1ccc(CN2CN3Cc4ccccc4C3CS2(=O)=O)cc1 (stereo unspecified)	-	-	.	-	-
O=c1c(-c2ccccc2)n[nH]c2ccccc12	-	-	-	11	-
CCc1nnc(NC(=O)c2oc3ccc(Br)cc3c2C)s1	-	-	-	-	-
CCOC(=O)C(NC(=O)c1ccccc1)(OCc1ccc(F)cc1)C(F)(F)F (stereo unspecified)	-	-	-	12	-
Cc1ccc2oc(=O)c3cc(C(=O)NCc4ccco4)sc3c2c1	-	-	6.1	-	-
Cc1[nH]nc2c1C(c1ccccc1)N(Cc1ccccc1)C2=O (stereo unspecified)	-	-	.	-	-
CCC(=O)Nc1ccc(-c2csc(NNC(C)=O)n2)cc1	-	0.9	-	-	-
Cc1ccc2nc3c(cc2c1)c(NC(=O)c1ccco1)nn3CC(C)C	-	-	12.0	-	-
COC(=O)[C@]12C[C@H](CC(=O)N3CCCCC3)C(=O)N(Cc3ccc4c(c3)OCO4)C1=C[C@H](COCc1ccccc1)O[C@@H]2C	-	-	.	-	-
CCc1nc(N2CCN(C(=O)CCl)CC2)c2c3c(sc2n1)CC(C)CC3 (stereo unspecified)	-	-	4.4	-	-
CC(C)(C)C1CCC(=NNC(=S)Nc2cccnc2)CC1 (stereo unspecified)	-	3.8	-	-	-
Nc1ccc2oc(-c3ccccn3)nc2c1	-	-	-	-	-
CC(NC(=O)N1CCN(c2ccccc2F)CC1)c1ccc(F)c(F)c1 (stereo unspecified)	-	-	-	-	-
Cc1ccc(C(=O)N/N=C\c2ccccn2)cn1	-	-	-	-	-
Cc1cc2nc(-c3ccccc3O)[nH]c2cc1C	4.1	-	-	11.7	5.8
O=C(Cn1cc([N+](=O)[O-])cn1)NCCc1nc2ccccc2[nH]1	-	-	-	-	-
CCC(=O)NCCc1nc2cc(NC(=O)c3cccs3)ccc2n1C	3.6	-	-	-	-
CCn1c(=O)cc(OCC(=O)NCCC(C)C)c2ccccc21	-	0.9	-	-	-
CC(C)CNc1cccc2c1S(=O)(=O)N(Cc1ccc(F)cc1)[C@@H](C)[C@H](c1ccccc1)O2	-	-	.	-	-
CC(C)(C)OC(=O)NCc1ccc(NC(=O)c2nc[nH]c2C(=O)Nc2cc(Br)ccc2F)cc1	-	1.1	.	-	-
Cc1ccc(C2c3[nH]c4ccccc4c3C[C@H]3C(=O)N(c4ccccc4C(=O)NCCCN4CCOCC4)C(=O)N23)cc1 (stereo partly specified)	-	-	-	-	-
O=C(CSc1cccc[n+]1[O-])c1ccccc1Br	-	-	-	-	-
COc1ccc(OC)c(CN2C(=O)CN(S(C)(=O)=O)CC2(C)C(=O)NC(C)C)c1 (stereo unspecified)	-	-	.	-	-
SMILES	DAX1 inh-1	ssDAF12 agonist	DAX1 inh-2	hgDAF-12 ag	hcDAF12 agonist
Cc1ccc(C(=O)Nc2cc(Cl)ccc2-n2cncn2)o1	-	1.2	-	-	-
Cc1ccc(-c2cc3c(nn2)-c2ccccc2C3=O)cc1	-	-	-	-	6.3
CN(C)c1ccc(NC(=O)c2ccc([N+](=O)[O-])cc2Cl)cc1	-	-	-	12	-
CCc1c(-c2cccc(Cl)c2)ncn1CCc1ccccc1OC	-	-	.	-	-
Cc1cc(C)n(/N=C/c2c[nH]c3ccccc23)c(=O)c1	-	-	-	-	6.5
COc1ccc(S[C@]2(C(=O)N3CCN(c4ncccn4)CC3)CC(=O)N(C(=O)CCc3ccccc3)[C@@H]2c2ccc(OC)cc2)cc1	-	-	.	-	-
CC1=[N+](CC(=O)c2ccccc2)CCn2cccc21	-	1.0	.	-	-
Cc1cc(C)cc(-c2nnc(SCC(=O)c3c(N)n(C4CC4)c(=O)[nH]c3=O)o2)c1	-	-	-	-	-
O=C1C=C[C@H]2CC[C@@H](O)[C@@H]1[C@@H]2Sc1ccccc1	-	-	.	-	-
COc1ccc(N(CC(=O)NCCc2ccccc2)C(=O)CCC(=O)Nc2ccccn2)cc1	-	-	-	-	-
Cc1ccc2c(c1)C(=O)N1[C@H]3c4ccccc4OC[C@@H]3[C@H](c3ccccc3)[C@]1(C)C(=O)N2	.	.	-	.	.
Cc1ccccc1-c1ccc(/C=C2/SC(N3CCOCC3)=NC2=O)o1	-	-	5.4	-	-
COc1ccc(OCCN(C)Cc2c(O)ccc3ccccc23)cc1	-	-	-	-	6.0
Cc1ccc(CNC(=O)Nc2ccc(C)cc2)cc1	-	-	-	-	-
Cc1c(C(=O)Oc2ccc(-c3cnc4ccccc4n3)cc2)cccc1[N+](=O)[O-]	-	-	-	-	-
Cc1ccc(S(=O)(=O)N2CCCN(C(=O)c3cc4ccccc4[nH]3)CC2)cc1	-	-	-	-	5.8
O=C(N/N=C\c1ccc(COc2ccc([N+](=O)[O-])cc2)o1)c1ccc(Cl)cc1	-	-	-	-	-
O=C(Nc1nc2c(s1)CCCC2)c1ccc(N2C(=O)CCC2=O)cc1	4.2	-	-	-	-
CC(C)(C)OC(=O)/C=C/[C@@H](CC1CCCC1)Sc1ccc(C(C)(C)C)cc1	-	-	.	-	-
CCCc1cc(=O)n2[nH]c(-c3ccc(C)cc3)cc2n1	4.0	-	-	-	-
CCC(=O)NC(Cc1ccccc1)c1nc2ccccc2[nH]1 (stereo unspecified)	-	-	4.2	-	-
O=c1cc(-c2ccc(O)cc2)oc2ccc(O)cc12	-	-	-	13	-
COc1ccccc1NS(=O)(=O)c1cccc(NC(=O)Nc2ccccc2)c1	-	-	-	-	-
CCN1CCN(C(=O)c2ccc3c(Cl)c4c(nc3c2)CCCC4)CC1	-	-	-	-	-
Cc1cccc(-n2ncc3c(NCc4ccccc4)ncnc32)c1	-	-	-	12	-
SMILES	DAX1 inh-1	ssDAF12 agonist	DAX1 inh-2	hgDAF-12 ag	hcDAF12 agonist
COc1cccc(OC)c1/C=C/C(=O)NC1CCCCC1	-	-	-	-	-
O=C(c1cc(-c2ccc(O)cc2)on1)N1CCN(c2ccc(F)cc2)CC1	-	-	-	-	-
Cc1cc2ccccc2n1CCNC(=O)c1cccs1	-	1.6	-	-	-
Cc1ccnc(NC(=O)CCC(=O)N(CC(=O)NCCc2ccccc2)c2ccccc2F)c1	-	-	-	-	-
CN(C)c1ccc(C(=S)NC2CCCCC2)cc1	4.3	-	5.1	12.8	-
Cc1ccc(C(=O)N(C)[C@H]2C[C@H]3c4[nH]c5c(-c6ccc7c(c6)OCO7)cccc5c4CCN3C[C@H]2[C@H](C)O)cc1	-	-	.	-	-
O=C(CCn1nnc(-c2cccs2)n1)NCc1ccco1	-	-	.	-	-
COC(=O)[C@]12C[C@H](CC(=O)NCc3ccc(C)o3)C(=O)N(Cc3cccc4ccccc34)C1=C[C@H](C1CCCC1)O[C@@H]2C	-	-	.	-	-

Source: PubChem BioAssay
